From PubChem BioAssay
CHX counter – affects cycloheximide protein synthesis inhibition readout, counter-screen; AID 2314; cell reporter, cycloheximide protein synthesis inhibition counterscreen; 12% of 300,000 active; max response, %; in the data active means max response mostly above about 13%, no sharp cut-off; inactive means mostly below about 14%; further: read at 38.3 µM for the half of the compounds with a filed dose; 0% is about no effect
Pf growth 96h – P. falciparum growth inhibition at 96 hours; 6.9% of 320,000 active; AID 504834; Potency, µM (highest dose often 28.7 µM), inactives show at the top dose activity change, negative = inhibition, actives largely listed as inhibitors; P. falciparum luciferase reporter growth, 96 h; further: potency means the concentration at half of the fitted maximal effect; on the % scale 0 is the no-effect control and ±100 the full control effect
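96 h incubation, 37 C, 5% CO2, of luciferase-reporter P. falciparum-infected RBCs (2% hematocrit, 0.05% parasitemia final) with test compounds; endpoint luminescence.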
Shiga inhibitor – blocks Shiga toxin action in Vero cells | Vero cells, Shiga toxin protein synthesis inhibition reporter | 9.2% of 290,000 active | inhibition, % at 38.7 µM; in the data active means inhibition mostly above about 28%, no sharp cut-off; inactive means mostly below about 43%; further: 0% is about no effect
Pf growth 48h – P. falciparum growth inhibition at 48 hours (one generation) | P. falciparum luciferase growth in erythrocytes, 48 h | Potency, µM (titrated, usually from 28.7 µM), for the others: at the top dose activity change, negative = inhibition, most hits filed as inhibitors | 5.9% of 310,000 active | AID 504832; further: potency means the concentration at half of the fitted maximal effect; on the % scale 0 is the no-effect control and ±100 the full control effect
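Here the parasites carry a stable luciferase gene and grow inside erythrocytes in Albumax-based RPMI medium with compound for one erythrocytic cycle. Activity is scored as loss of luminescent signal.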
HCMV inh – blocks human cytomegalovirus replication; 4.5% of 410,000 active; HFF cells, HCMV-luciferase reporter, 72 h; stronger effect = lower value; activity change, negative = inhibition, % at 57.5 µM; in the data active means activity change below about -60%; inconclusive means no clear call, values can overlap the other calls; inactive means above about -39%; further: on the % scale 0 is the no-effect control and ±100 the full control effect
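Luciferase read-out from HCMV-luciferase-infected HFFs (MOI 1 PFU/cell) 72 h post infection at 37C; compounds added after 16 h cell attachment; activity normalized between buffer-only basal and Salinomycin (10uM) inhibitor controls.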
Starred values were filed as active, the others as inactive; ? = inconclusive; · = no result shown; + = active, no number; [ ] = another dose, or the depositor's remark. The list is not random: actives were taken first. Their share in the collection is about 20%. Unless noted, the call rests on the fitted dose curve; in most records, active means well fitted inhibition curve with a large enough effect; inconclusive means small, poorly fitted or top-dose-only effect, or another doubt; inactive means no such curve, though single readings can be large or run the other way.

SMILES	CHX counter	Pf growth 96h	Shiga inhibitor	Pf growth 48h	HCMV inh
Cc1ccc(C)c(N2CCN(C(=O)c3cc4sccc4n3C)CC2)c1	19	37%	57	?	-30
O=C(Nc1cc(S(=O)(=O)N2CCCCC2)ccc1N1CCCCC1)C1CC1	2	?	4	10µM*	-61*
O=C(c1cccc([N+](=O)[O-])c1)N1CCN(S(=O)(=O)/C=C/c2ccccc2)CC1	·	?	·	?	-3
Fc1cccc(Nc2cc3c(cn2)ncn3CC2CC2)c1	·	·	·	·	-4
COc1ccc2c(c1OC)C(=O)N(c1ccc(C)cc1)C2	54*	141%	86*	147%	35
CCOC(=O)c1c(-c2ccccc2)csc1NC(=O)CSc1nncs1	-2	?	-11	9.3µM*	0
CC(C)(C)NC(=O)C(=O)N/N=C/c1ccc(F)cc1	26*	-5%	48*	3%	-18
O=C(Nc1ccc2oc(-c3cccnc3)nc2c1)c1ccc(-c2cccc(Cl)c2)o1	·	·	·	·	-36
COc1cc(Cl)ccc1OCc1cc(C(=O)N(C)C2CCOC2)no1 (centres undefined)	37*	?	60*	9%	3
COc1cc2nc(C)sc2cc1SC	1	·	-9	·	20
COCCN(CC(=O)NCC1CCCO1)C(=O)CCC(=O)Nc1cc(C)on1 (centres undefined)	-7	1.7µM*	13	19%	7
COc1cc(/C=C/C(=O)c2ccc(C)cc2)ccc1OCC#N	81*	?	107*	?	0
Cc1ccc2[nH]c(C(=O)N3CCCCC3)cc2c1	26*	149%	·	62%	49
Cc1cccc(CSc2nnc3c(n2)[nH]c2ccccc23)c1	2	1.9µM*	7	1.5µM*	-4
Cc1ccc(C(=O)NCC(=O)OCC(=O)NCCc2ccccc2)s1	-2	20%	-11	7%	8
CC(=O)c1ccc(N(C(=O)c2ccco2)C(C(=O)NC2CCCC2)c2cccs2)cc1 (centres undefined)	29*	?	26	?	?
O=c1[nH]c(-c2ccc(O)cc2)nc2scc(-c3cccs3)c12	80*	2%	108*	36%	42
CCc1ccc(N2C=C(C(=O)OC)C(c3cccc4ccccc34)C(C#N)=C2N)cc1 (centres undefined)	·	·	·	·	-101*
Cc1ccc2nc3ccc(N4CCCC4)nn3c(=O)c2c1	35*	4.7µM*	63	171%	105
COC(=O)NNC(=S)NCc1ccccc1	-2	25%	16	16%	?
CN(C)c1ccc(C=NNC(=S)Nc2ccc(F)cc2)cc1	·	·	·	·	46
CC(C)C1Oc2ccccc2N(CC(=O)N2CCOCC2)C1=O (centres undefined)	-4	2%	-5	30%	?
CS(=O)CSc1nc2c(cc1C#N)CCCC2 (centres undefined)	10	?	-10	20%	-34
Cc1ccc(Oc2c(C(F)(F)F)oc3cc(OCC(=O)NC4CCCCC4)ccc3c2=O)cc1	·	·	·	·	0
O=C(/C=C/c1ccco1)NCCc1ccccc1	47*	?	81*	99%	-15
SMILES	CHX counter	Pf growth 96h	Shiga inhibitor	Pf growth 48h	HCMV inh
CCC(=O)Nc1ccc(S(=O)(=O)N2CCOCC2)cc1	-4	21%	-10	·	30
CCc1ccc(NC(=O)CSC2=C(C#N)C(c3ccc4c(c3)OCO4)CC(=O)N2)cc1 (centres undefined)	·	·	·	·	-77*
COc1ccc(-c2cc(C(=O)N3CCCCCC3)c3cc(C)ccc3n2)cc1	2	13µM*	-5	?	13
CC(=O)Nc1ccc(C(=O)OCC(=O)Nc2c(F)cccc2F)cc1	11	-5%	3	-2%	-19
CC(C)[C@@H]1CC2=C(C(=O)OC(C)(C)O2)[C@H](CCc2ccccc2)O1	·	·	·	·	-12
O=S(=O)(c1ccc(NC(=S)N/N=C/c2ccc(N3CCOCC3)cc2)cc1)N1CCOCC1	4	5.9µM*	29	-22%	-6
O=S(=O)(c1ccc(F)cc1)N1CCN(c2ccccc2)CC1	-2	?	-4	·	1
COCCN(CC1CCCN(C2Cc3ccccc3C2)C1)C(=O)c1cccs1 (centres undefined)	27*	29%	29*	?	42
Cc1ccc2[nH]cc(C(c3ccccc3)c3cccs3)c2c1 (centres undefined)	·	·	·	·	-79*
Clc1ccccc1N=C1NN=C(c2cccs2)CS1	53*	228%	98*	343%	134
O=C(CSc1n[nH]c(-c2ccccc2)n1)N1CCN(c2ccccc2F)CC1	·	·	·	·	-5
Cc1cc(N2CCN(C(=O)c3ccoc3)CC2)n2nc(-c3ccccc3)cc2n1	·	·	·	·	-8
O=C(COc1ccc2c(-c3ccccc3)cc(=O)oc2c1)NCC(O)c1ccccc1 (centres undefined)	-1	15%	2	42%	-12
C[C@@H]1O[C@H](C2CCCCC2)Cc2[nH][nH]c(=O)c21	·	·	·	·	7
COc1cc(-c2nc(-c3ccc(NC(=O)c4ccc(Br)o4)cc3)no2)cc(OC)c1OC	36*	?	49	·	44
COc1ccc(NC(=O)CSc2ccc(NC(C)=O)cc2)cc1S(=O)(=O)N1CCOCC1	·	·	·	·	-8
CCCc1[nH]n(-c2ccc(F)cc2)c(=O)c1C=NCC1CCCO1 (centres undefined)	-1	-23%[5.75 µM]	0	?	4
CCOC(=O)c1ccccc1NC(=O)CN1CCCN(Cc2cc(C)ccc2C)S1(=O)=O	·	·	·	·	0
Cc1cccc(NC(=O)CSc2ccc(-c3ccccn3)nn2)c1	·	·	·	·	-105*
COc1ccc(/C=C/C(=O)c2ccc[nH]2)c(OC)c1OC	26*	27%	100*	31%	55
O=C(C1CCN(S(=O)(=O)c2cccc3cccnc23)CC1)N1CCN(C2CCCCC2)CC1	10	15%	-9	?	·
COc1cccc(C(=O)Nc2cc(OC)ccc2NC(=O)c2ccco2)c1	-2	?	-28	-17%	-8
N/C(Cc1cccc2ccccc12)=N\OC(=O)Cc1cccs1	49*	36%	62*	?	101
CN1C(=O)C(=Cc2ccc(N3CCCCCC3)o2)C(=O)N(C)C1=S	3	·	-2	-9%	?
Cc1cc(N/N=C/c2ccc(N(C)C)cc2)nc(NCc2ccccc2)n1	-2	?	15	?	-18
CNNC(=S)Nc1cccc(C(F)(F)F)c1	-2	?	-3	4.1µM*	41
Cc1ccc(N(Cc2ccccc2)C(=O)c2ccc(Cl)c(S(=O)(=O)N3CCOCC3)c2)cc1	·	9.3µM*	·	13µM*	-25
CC(=O)c1ccc(N2CCN(c3ncnc4onc(-c5ccc(Cl)cc5)c34)CC2)cc1	·	·	·	·	2
Cc1[nH]n(-c2ccccc2)c(=O)c1C(C[N+](=O)[O-])c1ccccc1Cl (centres undefined)	1	·	15	-4%	8
